# Test results reported in the supplement of paper PMC8728848.
# This is one part of a sample in which the strongest signals are shown more often than they occur.
# B1: Surfactant Protein D (Human); Neck + Carbohydrate Recognition Domain (NCRD) (Homo sapiens) (protein)
# chain: MLLFLLSALVLLTQPLGYLEAEMKTYSHRTMPSACTLVMCSSVESGLPGRDRDGREGPRGEKGDPGLPGAAGQAGMPGQAGPVGPKGDNGSVGEPGPKGDTGPSGPPGPPGVPGPAGREGALGKQGNIGPQGKPGPKGEAGPKGEVGAPGMQGSAGARGLAGPKGERGVPGERGVPGNTGAAGSAGAMGPQGSPGARGPPGLKGDKGIPGDKGAKGESGLPDVASLRQQVEALQGQVQHLQAAFSQYKKVELFPNGQSVGEKIFKTAQFVKPFTEAQLLCTQAGGQLASPRSAAENAALQQLVVAKNEAAFLSMTDSKTEGKFTYPTGESLVYSNWAPGEPNDDGGSEDCVEIFTNGKWNDRACGEKRLVVCEF
# B2: CC1G-10077 (Coprinopsis cinerea), A8NDT7 (protein)
# chain: MALNEGVYWIRNSRFTNKVLDLDAANVAKGTSILDFNEHGTFNENHNQLWIVERFQSRDTYLIRSVHSNLVLDLSQGLSANGTPILCWTQHGGTNQQWRIEWVKDDNKTPLYRIVSVATGTAISHNEDDSSAYTVAWSVDDGPKQLWSFDPFVTPLLYRLRVKSTSRVLDLAAASADNGTLALAWEQHTAITKRNQLWWLPYRSGAEEYTIQCLETSTVADLSGGNSGNGTPIYGWQSHGGRNQQWKFEPTSDSGDYYHIKNVEGGSVMDAYMNDSQKRVGGWSNNGGDNQKWLLDPLPSPGPGWVLIQNGGTGKFLCSTPSGDIGTADGPETVYDYSVQWRFIQREYTGVYHVVNRATGAYLRQIGTSMPSIGLAEENDDELKDWWMLETYDNSEIGLASIISRWTGNVLDHYGGVSVQALDNNTENSYRSWAIIPARDWLTSFSLVNGQGGLCLAAQYAREETRLSTTANVNDFHAQWVFRKPSGSSGYTIQNKYNNHYVGGTSARWELVVCCNKYFGIRNTSTQKYLAIEDGQVTFQDQDMTDRKQCWELCSGRATDTSGNDYDLIYMDDDLLEVMIPWVGDKQGDLKHYIEKRATKKPPKDKGGWQLPAAGLIKKPKFNDIRQLLQELIEQWEWDVVNEEREQIQTLVSIDEAEARRLLGRRPHPDIVAAYQRSRSSTLFRIDRQGYFNIAGDRYVNIQGQYGDDSYFHIALPVGVRFGREQIRRFLRDSLDRSTSVTITPTTCKPPSGGPDYNRDPDSDGDNSWIKWTIAVVGTSAIKHSEL
# Legend:
# Test in all cases: glycan array binding signal (z-score within array); higher = stronger binding
# Settings in all cases: glycan notation: IUPAC condensed, linker removed
# [1] = target: Fuc(a1-3)[Gal(b1-4)]GlcNAc(b1-3)Gal(b1-3)[Fuc(a1-4)]GlcNAc
# Summary of the method: (§1)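 Glycan array data came from 3228 arrays in the Consortium for Functional Glycomics database, and only arrays with an available protein sequence were kept. Glycan names were put into IUPAC-condensed notation, and columns mapping to the same glycan were averaged. The binding signal is a within-array Z-score, averaged across arrays of one protein sequence run at different concentrations or buffers and across linkers. A negative Z-score can be read as non-binding.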
# [2] = target: Fuc(a1-3)[Gal(b1-4)]GlcNAc(b1-4)Gal(b1-4)[Fuc(a1-3)]GlcNAc(b1-4)Gal(b1-4)[Fuc(a1-3)]GlcNAc
# Summary of the method: as §1
# Gal(a1-6)Glc = target: Gal(a1-6)Glc
# Summary of the method: as §1
# Gal(b1-3)Gal(b1-4)GlcNAc = target: Gal(b1-3)Gal(b1-4)GlcNAc
# Summary of the method: as §1
# Gal(b1-3)GlcNAc = target: Gal(b1-3)GlcNAc
# Summary of the method: as §1
# [3] = target: Gal(b1-3)GlcNAc(b1-2)Man(a1-3)[Gal(b1-3)GlcNAc(b1-2)Man(a1-6)]Man(b1-4)GlcNAc(b1-4)GlcNAc
# Summary of the method: as §1
# [4] = target: Gal(b1-3)GlcNAc(b1-3)Gal(b1-4)Glc
# Summary of the method: as §1
# [5] = target: Gal(b1-3)[Fuc(a1-4)]GlcNAc
# Summary of the method: as §1
# [6] = target: Gal(b1-3)[Fuc(a1-4)]GlcNAc(b1-3)Gal(b1-4)[Fuc(a1-3)]GlcNAc
# Summary of the method: as §1
# [7] = target: Gal(b1-4)GlcNAc(b1-3)[Gal(b1-4)GlcNAc(b1-6)]Gal(b1-4)GlcNAc
# Summary of the method: as §1
# Gal6S(b1-4)Glc = target: Gal6S(b1-4)Glc
# Summary of the method: as §1
# [8] = target: GlcNAc(b1-3)[GlcNAc(b1-6)]GalNAc
# Summary of the method: as §1
# [9] = target: GlcNAc(b1-4)GlcNAc(b1-4)GlcNAc
# Summary of the method: as §1
# [10] = target: GlcNAc(b1-4)GlcNAc(b1-4)GlcNAc(b1-4)GlcNAc(b1-4)GlcNAc(b1-4)GlcNAc
# Summary of the method: as §1
# [11] = target: Man(a1-2)Man(a1-2)Man(a1-3)Man
# Summary of the method: as §1
# [12] = target: Man(a1-2)Man(a1-2)Man(a1-6)[Man(a1-3)]Man
# Summary of the method: as §1
# [13] = target: Man(a1-2)Man(a1-3)[Man(a1-2)Man(a1-6)]Man
# Summary of the method: as §1
# [14] = target: Man(a1-2)Man(a1-3)[Man(a1-6)]Man(a1-6)[Man(a1-2)Man(a1-3)]Man(b1-4)GlcNAc(b1-4)GlcNAc
# Summary of the method: as §1
# [15] = target: Man(a1-2)Man(a1-6)[Man(a1-3)]Man(a1-6)[Man(a1-2)Man(a1-2)Man(a1-3)]Man(b1-4)GlcNAc(b1-4)GlcNAc
# Summary of the method: as §1
# [16] = target: Man(a1-3)[Man(a1-6)]Man(a1-6)[Man(a1-2)Man(a1-3)]Man(b1-4)GlcNAc(b1-4)GlcNAc
# Summary of the method: as §1
# Neu5Ac(a2-3)Gal = target: Neu5Ac(a2-3)Gal
# Summary of the method: as §1
# [17] = target: Neu5Ac(a2-3)Gal(b1-3)[Fuc(a1-4)]GlcNAc(b1-3)Gal(b1-4)[Fuc(a1-3)]GlcNAc
# Summary of the method: as §1
# [18] = target: Neu5Ac(a2-3)[GalNAc(b1-4)]Gal(b1-4)Glc
# Summary of the method: as §1
# [19] = target: Neu5Ac(a2-3)[Neu5Ac(a2-6)]GalNAc
# Summary of the method: as §1
# [20] = target: Neu5Ac(a2-8)Neu5Ac(a2-3)[GalNAc(b1-4)]Gal(b1-4)Glc
# Summary of the method: as §1
# [21] = target: Neu5Ac(b2-6)Gal(b1-4)GlcNAc
# Summary of the method: as §1
# GlcNAc(b1-3)Gal(b1-4)Glc = target: GlcNAc(b1-3)Gal(b1-4)Glc
# Summary of the method: as §1
# [22] = target: GlcNAc(b1-3)Gal(b1-4)GlcNAc(b1-3)Gal(b1-4)GlcNAc(b1-3)Gal(b1-4)GlcNAc(b1-2)Man(a1-3)[GlcNAc(b1-3)Gal(b1-4)GlcNAc(b1-3)Gal(b1-4)GlcNAc(b1-3)Gal(b1-4)GlcNAc(b1-2)Man(a1-6)]Man(b1-4)GlcNAc(b1-4)[Fuc(a1-6)]GlcNAc
# Summary of the method: as §1
# [23] = target: GlcNAc(b1-6)Gal(b1-4)GlcNAc
# Summary of the method: as §1
# Kdn(a2-3)Gal(b1-4)GlcNAc = target: Kdn(a2-3)Gal(b1-4)GlcNAc
# Summary of the method: as §1
# [24] = target: Neu5Ac(a2-3)Gal(b1-3)GlcNAc
# Summary of the method: as §1
# [25] = target: Neu5Ac(a2-3)Gal(b1-3)GlcNAc(b1-3)Gal(b1-4)GlcNAc
# Summary of the method: as §1
# [26] = target: Neu5Ac(a2-3)Gal(b1-3)[Fuc(a1-4)]GlcNAc
# Summary of the method: as §1
# [27] = target: Neu5Ac(a2-3)Gal(b1-4)GlcNAc(b1-2)Man
# Summary of the method: as §1
# [28] = target: Neu5Ac(a2-3)Gal(b1-4)GlcNAc(b1-3)Gal(b1-4)GlcNAc(b1-3)Gal(b1-4)GlcNAc(b1-2)Man(a1-3)[Neu5Ac(a2-3)Gal(b1-4)GlcNAc(b1-3)Gal(b1-4)GlcNAc(b1-3)Gal(b1-4)GlcNAc(b1-2)Man(a1-6)]GalNAc
# Summary of the method: as §1
# [29] = target: Neu5Ac(a2-3)Gal(b1-4)[Fuc(a1-3)]GlcNAc(b1-6)[Gal(b1-3)]GalNAc
# Summary of the method: as §1
# [30] = target: Neu5Ac(a2-3)Gal(b1-4)[Fuc(a1-3)]GlcNAc6S
# Summary of the method: as §1
# [31] = target: Neu5Ac(a2-6)Gal(b1-3)GlcNAc(b1-3)[Gal(b1-4)GlcNAc(b1-6)]Gal(b1-4)Glc
# Summary of the method: as §1
# [32] = target: Neu5Ac(a2-6)Gal(b1-4)GlcNAc(b1-2)Man(a1-3)[Neu5Ac(a2-6)Gal(b1-4)GlcNAc(b1-2)Man(a1-6)]Man(b1-4)GlcNAc(b1-4)GlcNAc
# Summary of the method: as §1
# [33] = target: Neu5Ac(a2-8)Neu5Ac(a2-8)Neu5Ac
# Summary of the method: as §1
Binder,glycan array binding signal (z-score) [1],glycan array binding signal (z-score) [2],glycan array binding signal (z-score) (Gal(a1-6)Glc),glycan array binding signal (z-score) (Gal(b1-3)Gal(b1-4)GlcNAc),glycan array binding signal (z-score) (Gal(b1-3)GlcNAc),glycan array binding signal (z-score) [3],glycan array binding signal (z-score) [4],glycan array binding signal (z-score) [5],glycan array binding signal (z-score) [6],glycan array binding signal (z-score) [7],glycan array binding signal (z-score) (Gal6S(b1-4)Glc),glycan array binding signal (z-score) [8],glycan array binding signal (z-score) [9],glycan array binding signal (z-score) [10],glycan array binding signal (z-score) [11],glycan array binding signal (z-score) [12],glycan array binding signal (z-score) [13],glycan array binding signal (z-score) [14],glycan array binding signal (z-score) [15],glycan array binding signal (z-score) [16],glycan array binding signal (z-score) (Neu5Ac(a2-3)Gal),glycan array binding signal (z-score) [17],glycan array binding signal (z-score) [18],glycan array binding signal (z-score) [19],glycan array binding signal (z-score) [20],glycan array binding signal (z-score) [21],glycan array binding signal (z-score) (GlcNAc(b1-3)Gal(b1-4)Glc),glycan array binding signal (z-score) [22],glycan array binding signal (z-score) [23],glycan array binding signal (z-score) (Kdn(a2-3)Gal(b1-4)GlcNAc),glycan array binding signal (z-score) [24],glycan array binding signal (z-score) [25],glycan array binding signal (z-score) [26],glycan array binding signal (z-score) [27],glycan array binding signal (z-score) [28],glycan array binding signal (z-score) [29],glycan array binding signal (z-score) [30],glycan array binding signal (z-score) [31],glycan array binding signal (z-score) [32],glycan array binding signal (z-score) [33]
B1,-0.257,-0.273,-0.083,-0.274,-0.263,-0.275,-0.271,-0.233,-0.053,-0.29,-0.216,-0.258,-0.24,0.127,6.02,5.46,4.89,6.78,5.33,4.68,-0.243,0.1,-0.277,-0.296,-0.238,-0.288,,,,,,,,,,,,,,
B2,,,,,,,,,,,,,,,,,,,,,,,,,-0.233,,-0.371,-0.141,3.18,-0.466,-0.452,-0.476,-0.473,-0.331,-0.417,-0.37,-0.468,0.306,-0.326,-0.448
